Here are results for eleven compounds from PubChem BioAssay (NCATS).

Inconclusive results are not listed. The source made the active and inactive calls. Calls follow the shape of the dose curve; as a rule, active = well fitted inhibition curve with a large enough effect; inconclusive = small, poorly fitted or top-dose-only effect; inactive = flat fitted curve, though single readings scatter. Peptide text beside a SMILES is read from it.

What all share (assay): qHTS profiling for inhibitors of Plasmodium falciparum proliferation (AID 504749); also: nearly all actives have a fitted effect of over 60% in size
Details in all cases: P. falciparum in erythrocytes, SYBR Green DNA, 72 h; series mostly up to 12.8 µM

In one assay the test system is 3D7. An outline of the steps:
(§1)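 Each compound contacts P. falciparum-infected red blood cells for 72 h at 37 C; lysis buffer (Tris, EDTA, saponin, Triton X, SYBR Green I) is added and fluorescence measured next morning; values normalized to controls.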

For another assay, the system named is CP191. An outline of the steps:
as §1

A further assay has as its system CP237. A digest of the protocol: as §1
In a further assay the test system is CP256. A digest of the protocol:
as §1

The next assay concerns CP265. A digest of the protocol: as §1
In the next assay the test system is DIV30. An outline of the steps:
as §1

A further assay has as its system ECU. An outline of the steps:
as §1

A further assay concerns N140. A digest of the protocol: as §1
In the next assay the test system is PAD. An outline of the steps:
as §1

The subject of another assay is PC26. An outline of the steps: as §1
The next assay relates to TAB109. A digest of the protocol: as §1
The next assay relates to AA1029. A digest of the protocol:
as §1

A further assay has as its system AS120. A digest of the protocol:
as §1

The next assay concerns CP192. A digest of the protocol: as §1
The next assay relates to CP194. A digest of the protocol: as §1
Another assay relates to CP217. An outline of the steps:
as §1

The subject of a further assay is CP252. An outline of the steps: as §1
The next assay concerns CP286. An outline of the steps: as §1
Another assay relates to CP291. An outline of the steps:
as §1

In another assay the test system is SC27B. A digest of the protocol: as §1
Potency is read from the fitted curve at half-maximal effect.

Regarding `NC(CCC(=O)N[C@@H](CS)C(=O)NCC(=O)O)C(=O)O` (some centres undefined), the Potency was 6.31 µM (active) with 3D7; 8.91 µM (active) with CP191; 3.55 µM (active) with CP237; 8.91 µM (active) with CP256; 7.94 µM (active) with CP265; 12 µM (active) in the assay on DIV30. The Potency was 10 µM (active) in the assay with ECU; 4.47 µM (active) in the assay on N140; 6.31 µM (active) in the assay on PAD; 12 µM (active) in the assay with PC26; 4.47 µM (active) with TAB109.
For the compound `C[C@@]12C=CC(=O)C=C1CCC1C3CC(O)[C@@](O)(C(=O)CO)[C@]3(C)CC(O)[C@]12F` (some centres undefined), the Potency entry with 3D7, in the assay with AA1029, in the assay on AS120, in the assay on CP191, in the assay with CP192 and in the assay with CP194 was “inactive” throughout. Moreover, the Potency result in the assay on CP217, with CP237, with CP252, with CP256, in the assay with CP265 and in the assay on CP286 was “inactive” in each case. The Potency result with CP291, in the assay with DIV30, in the assay with ECU, with N140, with PAD and in the assay on PC26 was “inactive” in each case. The Potency entry in the assay with SC27B and with TAB109 was “inactive” in each case.
As for `CCC1OC(=O)C(C)[C@@H](O[C@H]2C[C@@](C)(OC)C(O)C(C)O2)C(C)[C@@H](O[C@@H]2OC(C)CC(N(C)C)C2O)[C@@](C)(O)CC(C)C(=O)[C@@H](C)C(O)[C@]1(C)O` (some centres undefined), the Potency entry in the assay on 3D7, with AA1029, in the assay on AS120, in the assay with CP191, in the assay on CP192 and in the assay with CP194 was “inactive” each time. The Potency result in the assay with CP217, with CP237, in the assay on CP252, in the assay with CP256, in the assay on CP265 and with CP286 was “inactive” in each case. Also, the Potency entry with CP291, in the assay with DIV30, in the assay on ECU, in the assay on N140, with PAD and with PC26 was “inactive” each time. Moreover, the Potency entry in the assay on SC27B was “inactive”.
For `NCC1CCC(N)C(O[C@@H]2C(O)[C@H](O[C@H]3OC(CO)C(O)C(N)C3O)[C@@H](N)C[C@H]2N)O1` (some centres undefined), the Potency entry in the assay with 3D7, in the assay with AA1029, in the assay with AS120, in the assay on CP191, with CP192 and in the assay with CP194 was “inactive” each time. The Potency result in the assay with CP217, with CP237, in the assay on CP252, in the assay on CP256, in the assay with CP265 and in the assay on CP286 was “inactive” each time. For the same compound, the Potency result in the assay with CP291, in the assay on DIV30, with ECU, in the assay on N140, with PAD and in the assay with PC26 was “inactive” in each case. Also, the Potency result in the assay with SC27B and in the assay with TAB109 was “inactive” in each case.
As for `COC1OC(CO)C(OC2OC(C(=O)O)C(OC3OC(COS(=O)(=O)O)C(OC4OC(C(=O)O)C(OC5OC(CO)C(OC6OC(C(=O)O)C(OC7OC(COS(=O)(=O)O)C(OC8OC(C(=O)O)=C[C@H](O)C8OS(=O)(=O)O)C(O)C7NC(C)=O)[C@@H](O)C6O)C(O)C5NC(C)=O)[C@@H](O)C4O)C(O)C3NC(C)=O)[C@@H](O)C2O)C(O)C1NC(C)=O` (some centres undefined), the Potency was 11.2 µM (active) with CP191 and 10 µM (active) with CP217. In addition, the Potency result in the assay with CP192, in the assay on CP194 and in the assay on CP291 was “inactive” each time.
Take `CC(C)Oc1ccc2c(=O)cc(-c3ccccc3)oc2c1`: the Potency entry in the assay on 3D7, in the assay with AA1029, with AS120, in the assay on CP191, in the assay with CP192 and in the assay with CP194 was “inactive” in each case. Also, the Potency entry in the assay with CP217, with CP237, in the assay with CP252, in the assay with CP256, in the assay with CP265 and with CP286 was “inactive” each time. Further, the Potency entry with CP291, in the assay with DIV30, in the assay on ECU, with N140, with PAD and in the assay with PC26 was “inactive” each time. The Potency result with SC27B and with TAB109 was “inactive” throughout.
As for `CC(C)=CCC[C@](C)(O)C1CC=C(C)CC1` (some centres undefined), the Potency result in the assay with 3D7, with AA1029, in the assay with AS120, with CP191, in the assay with CP192 and with CP194 was “inactive” throughout. Moreover, the Potency entry in the assay on CP217, in the assay with CP237, with CP252, in the assay with CP256, in the assay on CP265 and with CP286 was “inactive” throughout. For the same compound, the Potency entry in the assay with CP291, in the assay on DIV30, with ECU, in the assay with N140, in the assay with PAD and in the assay with PC26 was “inactive” each time. Besides, the Potency result with SC27B and with TAB109 was “inactive” each time.
Regarding `CC1CCC(C(C)C)C(=O)C1` (centres undefined), the Potency result with 3D7, with AA1029, in the assay with AS120, in the assay with CP191, with CP192 and in the assay with CP194 was “inactive” each time. Also, the Potency entry in the assay on CP217, in the assay with CP237, in the assay on CP252, with CP256, in the assay on CP265 and in the assay on CP286 was “inactive” throughout. Further, the Potency entry in the assay on CP291, in the assay on DIV30, with ECU, in the assay with N140, in the assay with PAD and in the assay on PC26 was “inactive” throughout. Also, the Potency result in the assay with SC27B and in the assay with TAB109 was “inactive” throughout.
For `N[C@@H]1C(O)OC(CO)C(O)C1O` (some centres undefined), the Potency entry in the assay with 3D7, in the assay on AA1029, in the assay with AS120, in the assay with CP191, in the assay on CP194 and in the assay with CP217 was “inactive” in each case. For the same compound, the Potency entry with CP237, in the assay on CP252, with CP256, in the assay with CP265, in the assay on CP286 and in the assay on CP291 was “inactive” in each case. The Potency entry in the assay on DIV30, in the assay with ECU, with N140, with PAD, in the assay with PC26 and with SC27B was “inactive” throughout. The Potency result in the assay with TAB109 was “inactive”.
On to `CC(=O)N[C@H](CC(C)C)C(=O)O`, for which the Potency entry with 3D7, with AA1029, in the assay on AS120, with CP191, in the assay on CP192 and with CP194 was “inactive” each time. Also, the Potency result in the assay on CP217, with CP237, with CP252, in the assay with CP256, with CP265 and in the assay on CP286 was “inactive” each time. Moreover, the Potency entry with CP291, in the assay on DIV30, in the assay with ECU, in the assay on N140, in the assay with PAD and with PC26 was “inactive” each time. The Potency entry in the assay on SC27B and in the assay on TAB109 was “inactive” throughout.
Regarding `COC(=O)C(Cc1ccccc1)NC(=O)C(N)CC(=O)O` (stereo not drawn) (H-Asp-Phe-OMe; configuration not given here), the Potency result in the assay on 3D7, in the assay with AA1029, in the assay on AS120, with CP191, in the assay with CP192 and with CP194 was “inactive” throughout. The Potency result with CP217, in the assay with CP237, with CP252, in the assay with CP256, with CP265 and in the assay with CP286 was “inactive” throughout. Further, the Potency result in the assay on CP291, in the assay on DIV30, in the assay on ECU, with N140, in the assay with PAD and with PC26 was “inactive” in each case. Moreover, the Potency entry with SC27B and in the assay with TAB109 was “inactive” each time.
